For five compounds, Percent Effect results are on record in ChEMBL document CHEMBL3988442, “University of Dundee, Small-Polar-MMV Screening Library” (2021).

For some of these results: Entries with a potency or affinity are not part of this list.

Set-up in all cases: scale not given: direction of the effect not stated beside the values
The target of assay [1] is Protein translocase subunit SecA (Escherichia coli (strain K12)) (UniProt P10408). As to the kind of experiment: Assay to Identify E. coli SecA ATPase Inhibitors. Type of assay: functional. The note with it: 30 µM.
In assay [2] the target is T1, Ubiquitin-activating enzyme e1, putative (Leishmania donovani (strain BPK282A1)) (UniProt E9BSI1).
T1 sequence (whole entry): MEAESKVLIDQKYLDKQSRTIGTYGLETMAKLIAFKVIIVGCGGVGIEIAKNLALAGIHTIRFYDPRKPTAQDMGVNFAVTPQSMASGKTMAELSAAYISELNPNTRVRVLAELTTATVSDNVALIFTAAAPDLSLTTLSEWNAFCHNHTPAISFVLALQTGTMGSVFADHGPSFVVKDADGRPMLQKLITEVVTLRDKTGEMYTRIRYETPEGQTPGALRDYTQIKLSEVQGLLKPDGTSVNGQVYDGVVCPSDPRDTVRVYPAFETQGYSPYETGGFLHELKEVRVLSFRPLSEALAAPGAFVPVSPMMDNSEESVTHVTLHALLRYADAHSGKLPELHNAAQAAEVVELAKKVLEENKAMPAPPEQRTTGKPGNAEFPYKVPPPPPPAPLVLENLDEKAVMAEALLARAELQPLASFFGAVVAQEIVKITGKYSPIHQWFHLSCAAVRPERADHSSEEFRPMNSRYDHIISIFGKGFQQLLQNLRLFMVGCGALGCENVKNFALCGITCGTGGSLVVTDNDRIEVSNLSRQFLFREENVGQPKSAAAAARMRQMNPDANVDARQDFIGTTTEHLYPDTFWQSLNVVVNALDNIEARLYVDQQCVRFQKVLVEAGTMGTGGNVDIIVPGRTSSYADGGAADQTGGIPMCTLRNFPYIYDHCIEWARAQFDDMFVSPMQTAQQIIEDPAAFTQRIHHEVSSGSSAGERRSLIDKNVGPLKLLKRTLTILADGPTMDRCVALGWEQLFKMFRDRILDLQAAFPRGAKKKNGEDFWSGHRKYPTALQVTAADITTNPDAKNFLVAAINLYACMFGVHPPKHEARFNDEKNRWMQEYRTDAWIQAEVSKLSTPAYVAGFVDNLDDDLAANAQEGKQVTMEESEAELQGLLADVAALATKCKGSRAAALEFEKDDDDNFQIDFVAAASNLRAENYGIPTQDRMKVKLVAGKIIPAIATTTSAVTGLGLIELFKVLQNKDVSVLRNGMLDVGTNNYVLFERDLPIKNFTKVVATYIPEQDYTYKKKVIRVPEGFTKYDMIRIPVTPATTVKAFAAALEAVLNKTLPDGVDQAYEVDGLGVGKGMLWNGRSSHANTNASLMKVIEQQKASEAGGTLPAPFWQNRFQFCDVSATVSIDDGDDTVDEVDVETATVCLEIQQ
The assay is described as follows: Leishmania donovani Ubiquitin Activating Enzyme (LdE1). Type of assay: functional. The conditions noted are these: 30 µM.

Assay [3] deals with T2, Aspartate--tRNA(Asp/Asn) ligase (Mycobacterium tuberculosis (strain ATCC 25618 / H37Rv)) (UniProt P9WFW3).
T2 sequence (whole entry): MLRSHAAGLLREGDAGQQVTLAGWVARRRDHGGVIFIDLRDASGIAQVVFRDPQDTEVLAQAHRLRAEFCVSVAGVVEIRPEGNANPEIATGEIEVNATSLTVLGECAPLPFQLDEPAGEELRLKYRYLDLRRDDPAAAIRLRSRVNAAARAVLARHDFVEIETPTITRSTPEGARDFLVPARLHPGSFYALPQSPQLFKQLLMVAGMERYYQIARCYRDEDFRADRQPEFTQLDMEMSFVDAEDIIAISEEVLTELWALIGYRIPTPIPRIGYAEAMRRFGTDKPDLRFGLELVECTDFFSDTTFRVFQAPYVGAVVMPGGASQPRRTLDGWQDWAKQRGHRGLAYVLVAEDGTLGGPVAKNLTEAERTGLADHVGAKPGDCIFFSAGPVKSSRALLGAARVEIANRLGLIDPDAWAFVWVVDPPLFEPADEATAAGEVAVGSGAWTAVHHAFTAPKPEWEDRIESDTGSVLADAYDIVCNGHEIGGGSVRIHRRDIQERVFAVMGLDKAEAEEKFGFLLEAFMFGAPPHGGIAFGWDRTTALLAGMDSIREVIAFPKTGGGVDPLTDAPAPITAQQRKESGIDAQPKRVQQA
As to the kind of experiment: Assay for Asp RNA synthetase-1 from Mycobacterium tuberculosis. Type of assay: functional. The note with it: 30 µM.

Assay [4] deals with AMP-activated protein kinase, AMPK (Homo sapiens) (UniProt P54646+O43741+P54619+Q9UGJ0+Q9Y478+Q13131+Q9UGI9). The assay is described as follows: AMP-dependent Kinase enzyme assay. An in vitro enzyme assay that detects ADP turnover that is directly proportional to AMPK activity. This uses naive AMPK that is activated during the assay with MK-8722. Type of assay: functional. The note with it: 30 µM.

Assay [5] addresses Sialic acid-binding Ig-like lectin 9 (Homo sapiens) (UniProt Q9Y336). As to the kind of experiment: Hs-Siglec9 ALPHAscreen SOP 20170721. The note with it: 10 µM.
Another assay deals with Trypanosoma cruzi. The assay is described as follows: Trypanosoma cruzi phosphomannomutase and mannose-1-phosphate guanylyltransferase assay. Type of assay: functional. The conditions noted are these: 10 µM.
The target in assay [6] is T3, Arginase-2, mitochondrial (Homo sapiens) (UniProt P78540).
T3 sequence (whole entry): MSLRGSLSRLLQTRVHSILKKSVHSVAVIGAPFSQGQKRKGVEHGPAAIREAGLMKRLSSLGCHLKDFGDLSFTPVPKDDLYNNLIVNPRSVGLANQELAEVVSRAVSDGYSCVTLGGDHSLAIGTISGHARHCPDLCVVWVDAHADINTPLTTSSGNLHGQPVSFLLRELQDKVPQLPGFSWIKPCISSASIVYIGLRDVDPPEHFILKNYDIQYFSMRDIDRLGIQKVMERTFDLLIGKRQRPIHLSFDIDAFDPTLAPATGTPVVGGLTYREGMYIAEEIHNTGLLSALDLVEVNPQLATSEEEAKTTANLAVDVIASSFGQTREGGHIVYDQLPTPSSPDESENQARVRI
The assay is described as follows: in vitro enzyme assay to detect the production of urea directly proportional to the activity of Arginase II. Further: in the data most compounds retested in dose-response had high values. Type of assay: functional. The note with it: 33.3 µM.

For assay [7], the target named is T4, Proteasome subunit beta (Trypanosoma cruzi) (UniProt O96673).
T4 sequence (whole entry): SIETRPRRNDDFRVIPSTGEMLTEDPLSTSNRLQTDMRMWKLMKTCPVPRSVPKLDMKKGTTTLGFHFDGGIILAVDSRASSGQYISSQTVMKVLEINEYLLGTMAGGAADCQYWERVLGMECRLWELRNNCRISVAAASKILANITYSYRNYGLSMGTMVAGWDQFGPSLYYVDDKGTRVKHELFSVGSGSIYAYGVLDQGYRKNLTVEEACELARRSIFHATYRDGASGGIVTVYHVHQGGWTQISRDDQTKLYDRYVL
The assay is described as follows: Trypanosoma cruzi proteasome chymotrypsin-like activity (TcProtChymo) assay. Further: in the data most compounds retested in dose-response had high values. Type of assay: functional. The note with it: 9.37 µM.

Another assay is filed under the species Homo sapiens. As to the kind of experiment: To identify inhibition of the IFN signalling (Jak-Stat) pathway via expression of an eGFP reporter gene under the control of an IFN-stimulated response element (ISRE) containing MxA promoter. Type of assay: functional. The conditions noted are these: 30 µM. A general note: In a reporter assay the amount or activity of a reporter protein is the signal.

Assay [8] has as its target T5, Tyrosyl-tRNA synthetase, putative (Trypanosoma cruzi (strain CL Brener)) (UniProt Q4DSP6).
T5 sequence (whole entry): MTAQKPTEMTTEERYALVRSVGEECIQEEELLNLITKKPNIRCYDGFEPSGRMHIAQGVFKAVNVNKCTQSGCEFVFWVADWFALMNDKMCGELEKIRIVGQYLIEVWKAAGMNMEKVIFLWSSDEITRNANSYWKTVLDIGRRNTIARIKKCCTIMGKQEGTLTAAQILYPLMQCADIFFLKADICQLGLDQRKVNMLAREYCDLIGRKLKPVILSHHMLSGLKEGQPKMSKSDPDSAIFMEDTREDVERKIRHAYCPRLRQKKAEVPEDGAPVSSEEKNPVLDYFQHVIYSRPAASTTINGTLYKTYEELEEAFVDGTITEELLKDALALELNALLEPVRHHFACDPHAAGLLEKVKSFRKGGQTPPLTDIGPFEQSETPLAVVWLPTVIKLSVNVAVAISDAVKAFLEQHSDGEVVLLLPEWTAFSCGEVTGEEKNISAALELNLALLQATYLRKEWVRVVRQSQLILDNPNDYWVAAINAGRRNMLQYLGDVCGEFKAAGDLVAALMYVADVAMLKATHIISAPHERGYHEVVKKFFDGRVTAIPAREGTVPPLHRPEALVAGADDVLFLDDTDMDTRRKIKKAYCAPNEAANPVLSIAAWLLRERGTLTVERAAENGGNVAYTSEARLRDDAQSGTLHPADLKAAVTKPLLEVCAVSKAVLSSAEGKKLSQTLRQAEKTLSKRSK
As to the kind of experiment: Trypanosoma cruzi tyrosyl tRNA synthetase (TcYRS) _High Tyrosine SOP. Further: in the data most compounds retested in dose-response had high values. Type of assay: functional. The note with it: 30 µM.

In assay [9] the target is T5, Tyrosyl-tRNA synthetase, putative (Trypanosoma cruzi (strain CL Brener)). As to the kind of experiment: Trypanosoma cruzi tyrosyl tRNA synthetase (TcYRS) SOP. Type of assay: functional. The note with it: 30 µM.
The target in assay [10] is Chromo domain-containing protein 1 (Saccharomyces cerevisiae (strain ATCC 204508 / S288c) (Baker's yeast)) (UniProt P32657). The assay is described as follows: ScCHD-1 Enzyme Inhibition Assay. Further: in the data most compounds retested in dose-response had high values. The note with it: 30 µM. Type of assay: functional.
The target of assay [11] is Shiga toxin 2 (Escherichia coli O157:H7) (UniProt P09385+P09386). The assay is described as follows: E. coli 0.157:H7 Shiga Toxin SOP - stx2 screening assay. Type of assay: functional. The note with it: 30 µM.

Protein translocase subunit SecA (Escherichia coli (strain K12)), sequence (P10408 whole entry): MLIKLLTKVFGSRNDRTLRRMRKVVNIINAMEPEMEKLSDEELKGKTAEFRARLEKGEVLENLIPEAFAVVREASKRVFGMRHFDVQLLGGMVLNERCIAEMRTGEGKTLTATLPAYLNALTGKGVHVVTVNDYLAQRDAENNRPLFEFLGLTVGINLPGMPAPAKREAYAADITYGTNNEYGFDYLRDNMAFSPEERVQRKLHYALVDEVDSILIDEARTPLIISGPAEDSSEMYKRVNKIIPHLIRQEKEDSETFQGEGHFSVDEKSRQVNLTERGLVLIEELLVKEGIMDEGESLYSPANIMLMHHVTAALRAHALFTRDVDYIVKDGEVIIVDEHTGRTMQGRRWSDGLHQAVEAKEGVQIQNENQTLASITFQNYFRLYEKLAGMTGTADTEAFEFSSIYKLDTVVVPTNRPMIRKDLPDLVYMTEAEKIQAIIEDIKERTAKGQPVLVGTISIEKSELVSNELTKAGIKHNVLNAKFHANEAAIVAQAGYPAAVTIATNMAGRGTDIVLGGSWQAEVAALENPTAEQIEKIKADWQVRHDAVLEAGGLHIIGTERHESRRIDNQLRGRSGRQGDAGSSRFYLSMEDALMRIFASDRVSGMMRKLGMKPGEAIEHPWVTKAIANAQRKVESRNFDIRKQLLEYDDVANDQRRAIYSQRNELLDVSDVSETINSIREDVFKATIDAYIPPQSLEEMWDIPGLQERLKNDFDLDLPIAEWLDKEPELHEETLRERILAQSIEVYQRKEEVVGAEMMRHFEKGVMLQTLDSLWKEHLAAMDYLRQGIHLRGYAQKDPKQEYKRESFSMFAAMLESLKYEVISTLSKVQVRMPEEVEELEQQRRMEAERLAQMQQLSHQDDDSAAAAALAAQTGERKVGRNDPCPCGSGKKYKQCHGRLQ
Sialic acid-binding Ig-like lectin 9 (Homo sapiens), sequence (Q9Y336 whole entry): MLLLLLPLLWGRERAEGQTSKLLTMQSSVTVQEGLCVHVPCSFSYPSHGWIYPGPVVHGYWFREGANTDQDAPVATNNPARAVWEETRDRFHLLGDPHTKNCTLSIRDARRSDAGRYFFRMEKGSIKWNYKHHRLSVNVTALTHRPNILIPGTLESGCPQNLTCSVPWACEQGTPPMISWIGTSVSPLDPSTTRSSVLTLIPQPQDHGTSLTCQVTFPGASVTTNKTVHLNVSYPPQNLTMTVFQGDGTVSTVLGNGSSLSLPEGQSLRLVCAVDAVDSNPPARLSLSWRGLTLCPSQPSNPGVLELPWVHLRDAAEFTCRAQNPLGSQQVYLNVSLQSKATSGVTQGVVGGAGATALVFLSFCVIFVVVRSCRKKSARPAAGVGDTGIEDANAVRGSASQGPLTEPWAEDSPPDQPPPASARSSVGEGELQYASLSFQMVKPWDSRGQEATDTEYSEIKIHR
Chromo domain-containing protein 1 (Saccharomyces cerevisiae (strain ATCC 204508 / S288c) (Baker's yeast)), sequence (P32657 whole entry, the tested form may be a part): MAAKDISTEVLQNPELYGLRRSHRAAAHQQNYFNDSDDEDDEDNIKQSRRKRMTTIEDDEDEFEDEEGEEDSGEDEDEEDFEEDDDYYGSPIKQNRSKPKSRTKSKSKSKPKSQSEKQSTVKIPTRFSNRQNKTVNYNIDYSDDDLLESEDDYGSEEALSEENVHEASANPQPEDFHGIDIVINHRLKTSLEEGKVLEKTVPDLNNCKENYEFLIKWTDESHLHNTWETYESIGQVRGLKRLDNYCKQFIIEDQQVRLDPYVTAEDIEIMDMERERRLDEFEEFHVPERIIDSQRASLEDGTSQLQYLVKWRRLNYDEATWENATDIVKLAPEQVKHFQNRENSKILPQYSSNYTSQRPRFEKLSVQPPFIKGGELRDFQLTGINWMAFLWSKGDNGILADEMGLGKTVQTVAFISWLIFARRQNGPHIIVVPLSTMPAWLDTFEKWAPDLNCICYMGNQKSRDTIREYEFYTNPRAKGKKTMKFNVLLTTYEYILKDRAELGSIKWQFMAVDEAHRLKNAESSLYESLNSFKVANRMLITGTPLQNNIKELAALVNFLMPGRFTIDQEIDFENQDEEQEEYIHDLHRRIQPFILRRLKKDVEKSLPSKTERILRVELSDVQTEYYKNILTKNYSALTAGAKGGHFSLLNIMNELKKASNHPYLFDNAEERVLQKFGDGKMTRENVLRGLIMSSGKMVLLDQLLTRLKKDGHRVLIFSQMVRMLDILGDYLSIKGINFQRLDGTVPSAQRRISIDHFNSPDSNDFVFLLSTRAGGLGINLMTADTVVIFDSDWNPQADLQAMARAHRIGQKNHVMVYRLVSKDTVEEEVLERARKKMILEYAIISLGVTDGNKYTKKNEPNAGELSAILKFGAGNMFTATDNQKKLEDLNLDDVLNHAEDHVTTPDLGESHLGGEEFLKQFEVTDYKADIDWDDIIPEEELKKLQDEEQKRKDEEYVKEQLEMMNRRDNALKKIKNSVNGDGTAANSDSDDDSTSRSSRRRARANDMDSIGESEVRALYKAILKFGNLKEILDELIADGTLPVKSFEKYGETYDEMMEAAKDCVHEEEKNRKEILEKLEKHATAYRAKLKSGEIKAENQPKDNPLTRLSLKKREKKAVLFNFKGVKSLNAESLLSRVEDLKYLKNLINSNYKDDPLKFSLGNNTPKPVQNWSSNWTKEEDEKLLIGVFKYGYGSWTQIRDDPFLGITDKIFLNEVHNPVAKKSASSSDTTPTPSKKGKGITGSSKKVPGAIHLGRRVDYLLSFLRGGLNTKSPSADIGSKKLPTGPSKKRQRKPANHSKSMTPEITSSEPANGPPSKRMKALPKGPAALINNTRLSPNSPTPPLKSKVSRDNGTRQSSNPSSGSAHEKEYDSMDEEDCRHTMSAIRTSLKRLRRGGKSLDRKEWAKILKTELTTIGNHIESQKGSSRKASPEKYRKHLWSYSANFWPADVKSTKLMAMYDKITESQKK

As for `CSc1nccc(N2CCN(C)C3(CCNC(=O)CC3)C2)n1` (stereo unspecified), the Percent Effect in assay [1] was -5.63%; in [2], 8%; in assay [3] it was -0.126%; in [4], -1.22%; in [5], 2.82%; in the assay on Trypanosoma cruzi it was -1.66%. Also, the Percent Effect was 5.73% in assay [6]; 12.6% in assay [7]; -2.91% in the assay filed under Homo sapiens; 3.83% in assay [8]; 13.6% in assay [9]; -6.95% in assay [10].

In the case of `CC[C@H]1N(C)CCC[C@]12CCC(=O)N2Cc1ccncc1`, the Percent Effect in assay [1] is -1.96%; in assay [2] it was 32.5%; in assay [3], 0.228%; in assay [5], 0.456%; with Trypanosoma cruzi, 1.69%; in assay [6], -1.83%. The Percent Effect is 14.3% in assay [7]; 16.7% in the assay listed under Homo sapiens; -15.6% in assay [11]; 7.73% in assay [8]; 10% in [9]; -8.84% in assay [10].

On to `Cc1noc(C)c1CN1CCO[C@H]2CN(CC3CC3)C[C@H]21`, for which the Percent Effect in [1] is -4.84%; in assay [2], 11.7%; in assay [3] it was -1.48%; in assay [5] it was 9.57%; with Trypanosoma cruzi, 4.58%; in assay [6] it was 3.24%. For the same compound, the Percent Effect in assay [7] is 18.4%; in the assay filed under Homo sapiens it was 2.94%; in [11], -2.75%; in [8], 8.95%; in [9], 20.5%; in [10], 12.9%.

Regarding `CC(C)N1CCC2(CCN(C(=O)c3cccnc3)CC2)C1`, the Percent Effect in assay [1] was 1.13%; in [2] it was 10.8%; in [3] it was 1.7%; in [4] it was 4.26%; in [5], -12.5%; with Trypanosoma cruzi it was -9.68%. Besides, the Percent Effect was 8.6% in assay [6]; 20.9% in assay [7]; -1.74% in the assay listed under Homo sapiens; -5.59% in assay [11]; -24.9% in assay [8]; 10.3% in assay [9]. The Percent Effect in assay [10] was -2.2%.

For `CNCCc1nc2cc(F)ccc2[nH]1`, the Percent Effect in assay [1] was -3.21%; in assay [2], 0%; in assay [3] it was 5.99%; in assay [4], -8.1%; in [5], -3.69%; in the assay on Trypanosoma cruzi, -6.13%. For the same compound, the Percent Effect in assay [6] was 5.21%; in [7], 5.23%; in the assay filed under Homo sapiens, 4.18%; in assay [8], -4.92%; in [9] it was -8.64%; in assay [10] it was -3.45%.
